Source: PubChem BioAssay (NCATS)
Inconclusive results are not listed. Unmarked numbers belong to inactive results. Calls come from the whole dose curve; as a rule, active = well fitted inhibition curve with a large enough effect; inconclusive = small, poorly fitted or top-dose-only effect; inactive = flat fitted curve, though single readings scatter.

biological target: Calcium and integrin-binding protein 1 (Homo sapiens) (UniProt Q99828); assay: Primary qHTS for Identification of Calcium Integrin Binding Protein 1 (CIB1) Competitor (AID 1508620); conditions: CIB1-GST / FITC-alphaIIb peptide fluorescence polarization; series mostly up to 114 µM; activity change, negative = inhibition: at the top concentration;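 note: GST tagged CIB1 binding a fluorescein labelled alphaIIb integrin peptide tracer; top concentration of the series differs between compounds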
Sequence (Q99828 whole entry, looked up): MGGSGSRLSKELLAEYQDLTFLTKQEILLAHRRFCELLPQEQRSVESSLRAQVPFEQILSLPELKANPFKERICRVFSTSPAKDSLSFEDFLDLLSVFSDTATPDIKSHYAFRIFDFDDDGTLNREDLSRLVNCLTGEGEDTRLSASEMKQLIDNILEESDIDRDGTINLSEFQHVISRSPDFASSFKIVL
How it was run: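 Fluorescence polarization competition: CIB1-GST (1 uM final) preincubated with compound 15 min at room temperature, then FITC-labeled alphaIIb peptide (100 nM final) added for another 15 min. Polarization read at Ex 480/Em 540.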
% is set by controls: 0 for no effect and ±100 for the full control effect.

Structure (SMILES) | activity change, negative = inhibition
Cn1nnnc1Sc1ncnc2scc(-c3cccc(F)c3)c12 | 0.739%
O=C1Nc2cc(Cl)ccc2/C1=C\c1cc(Cl)c(O)c(Cl)c1 | 15.5%
CC(=O)Nc1ccc(S(=O)(=O)N2CCN(c3ccc(C(C)=O)cc3)CC2)cc1 | 1.35%
O=c1c(Nc2ccc(Cl)c(Cl)c2)c(Nc2nnc(-c3ccncc3)s2)c1=O | -14%
Cn1c2cc(C#N)sc2c2cnn(Cc3ccccc3F)c(=O)c21 | -2.87%
COc1ccnc(NC(=S)N2CCN(c3cccc(C(F)(F)F)n3)CC2)c1 | 4.68%
O=C1CCCC2=C1C(c1c(Cl)cccc1Cl)N=C(Nc1nc3ccccc3o1)N2 (stereo not given) | -1.51%
COc1cccc(CNc2ccc(S(=O)(=O)Nc3cccs3)cc2)c1O | -1.7% [at 30.2 µM]
Oc1ccc(CNc2ccc(C(F)(F)F)cc2Cl)c2cccnc12 | -2.74%
O=C(NCc1ccccc1)C1CCN(c2nc(-c3ccc(Br)cc3)cs2)CC1 | -13.4%
N#Cc1cc(NC(=O)Nc2nnc(-c3ccncc3)s2)ccc1-c1ccc[nH]1 | -3.1%
O=C1c2ccccc2C(=O)N1Cc1ccncc1 | 5.81%
FC1(F)Oc2ccc(-c3ccc4ncnc(NCc5cccs5)c4c3)cc2O1 | 4.67%
Cc1cc(C)nc(NC(=S)N2CCN(c3ccc([N+](=O)[O-])c4cccnc34)CC2)c1 | -1.18%
O=C(CNC(=O)C1CCCC1)OC(C(=O)Nc1cc(C(F)(F)F)ccc1Cl)c1ccccc1 (stereo not given) | 2.28%
O=C1CCc2cc(S(=O)(=O)Nc3ccccc3-c3ccccc3)ccc2N1 | 1.77%
O=C(O)c1cccc(-n2cccc2/C=C2/C(=O)N(Cc3ccc(F)cc3)C(=O)N2Cc2ccc(F)cc2)c1 | -17.3%
O=S(=O)(c1ccc2c(c1)OCCO2)N1C[C@@H]2C[C@H]1CN2S(=O)(=O)c1c(F)cccc1F | -0.1%
Cc1ccc(NC(=O)CSc2nnc(-c3cccc([S+](=O)([O-])N4CCCC4)c3)n2-c2c(C)cccc2C)cc1 | 3.04%
O=C1c2ccccc2NC(c2ccc(-c3ccccc3F)o2)N1O (stereo not given) | -3.76%

Structure (SMILES) | activity change, negative = inhibition
O=c1c2ccccc2nc2sc(Nc3ccc(Sc4ccccc4)cc3)nn12 | 2.89%
N#Cc1nc(Nc2cc(F)cc(F)c2)c2ncn(CCO)c2n1 | 4.55%
COc1ccccc1-c1nnc(SCC#CCOC(=O)c2ccc(F)cc2)o1 | 5.02%
O=C(Nc1ccc2ccccc2c1)Nc1nnc(-c2ccccc2)s1 | 5.36%
O=C(N/C=C/c1ccccc1)c1cccc([S+](=O)([O-])Nc2ccccc2F)c1 | 4.59%
Cc1cc(NS(=O)(=O)c2ccc(NC(=O)Cc3cccc(Cl)c3)cc2)no1 | -13.8%
CCOc1ccccc1-c1nnc2n1N=C(c1ccccc1OC)CS2 | 1.6%
COc1ccc(C2=Nn3c(nnc3-c3ccc(OC)c(OC)c3)SC2)cc1OC | 1.49%
Cc1cccc(-n2cnc3cc(C(=O)N4CCCC(c5ccccc5)C4)ccc32)c1 (stereo not given) | 3.59%
c1ccc(-c2nc(NCc3ccc(-c4cccnc4)cc3)c3ccccc3n2)cc1 | 9.94%
Cc1cccc(N2CCN(C(=S)Nc3cc(C)ccn3)CC2)c1 | -20.4%
CN1CCN(c2nn3c(=O)c4ccccc4nc3s2)CC1 | 0.849%
Cc1ccc(Cl)cc1NS(=O)(=O)c1cc2c(cc1Cl)CCC(=O)N2 | -0.0658%
c1nc(NCC2CCCCO2)c2cc(-c3ccc4c(c3)OCO4)ccc2n1 (stereo not given) | -4.09%
C[C@H](NC(c1ccc(F)cc1)c1ccc2cccnc2c1O)c1ccccc1 (stereo not given in full) | -2.06%
O=C(O)Cc1cc(F)c(S(=O)(=O)N2CCN(S(=O)(=O)c3ccc4c(c3)OCCO4)CC2)cc1F | -7.57%
Cc1cc(-c2nnc3n2CCCCC3)c(C)n1-c1cccc(C(F)(F)F)c1 | 2.31%
O=C(Nc1nnc(COc2ccc(Cl)cc2)s1)c1cccs1 | -2.43%
CC1=C(C(=O)Nc2ccccc2)C(c2ccccc2Cl)N=C(Nc2nc3ccccc3o2)N1 (stereo not given) | 6.99%
Cc1cnc(-c2ccccc2C2COC2)nc1NCc1ccc(-c2cccnc2)cc1 | 2.86%
